According to PubChem BioAssay (NCATS):
Inconclusive results are not listed. A number with no mark means an inactive call. Activity calls are given as the source filed them. The call rests on the fitted dose curve; in most records, active means well fitted inhibition curve with a large enough effect; inconclusive means small, poorly fitted or top-dose-only effect; inactive means flat fitted curve, though single readings scatter.

target: Calcium and integrin-binding protein 1 (Homo sapiens) (UniProt Q99828); experiment: Primary qHTS for Identification of Calcium Integrin Binding Protein 1 (CIB1) Competitor (AID 1508620); conditions: CIB1-GST / FITC-alphaIIb peptide fluorescence polarization; series mostly up to 114 µM; activity change, negative = inhibition: at the top concentration;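 on activity change, negative = inhibition: GST tagged CIB1 binding a fluorescein labelled alphaIIb integrin peptide tracer; top concentration of the series differs between compounds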
Sequence (Q99828 whole entry, looked up): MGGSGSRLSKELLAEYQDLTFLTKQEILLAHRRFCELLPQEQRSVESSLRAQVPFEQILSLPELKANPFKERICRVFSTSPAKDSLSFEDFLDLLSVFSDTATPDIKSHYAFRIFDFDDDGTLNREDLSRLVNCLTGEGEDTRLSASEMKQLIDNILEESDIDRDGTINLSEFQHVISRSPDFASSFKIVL
From the text: Assay Provider: Ulhas P. Naik, PhD Sidney Kimmel Medical College Thomas Jefferson University, Philadelphia, PA Primary function of platelets is to maintain hemostasis. At the site of vascular injury, platelets adhere to adhesive proteins such as collagen and von Willebrand factor. Adherent platelets are activated and generate soluble platelet agonists such as thrombin, ADP and thromboxane A2. Following exposure of circulating platelets to these agonists, results in platelet shape change, granule secretion and activation of platelet integrin alphaIIb-beta3. Ligand binding to activated integrin alphaIIb-beta3 triggers outside-in signaling, leading to platelet aggregation, stabilization of platelet plug, and clot retraction. Upon atherosclerotic plaque rupture also causes platelet plug formation, which underlies a number of cardiovascular diseases such as myocardial infraction and stroke. A number of anti-platelet drugs such as aspirin, clopidogrel, prasugrel, vorapaxar, and eptifibatide are currently available to prevent the thrombotic complications. However, these anti-platelet agents have several limitations including inherent variability in individual responses, developing resistance, and serious bleeding side effects. For these reasons they are not suitable for long-term protection. Based on the experiences with current anti-platelet drugs, it appears that the most useful therapeutic approach is to intersect the secondary responses such as integrin outside-in signaling or recruitment of platelets by TxA2 and secreted ADP. Compounds, which can largely preserve the primary hemostatic function of platelets but inhibit secondary response will be most desired therapeutic agents for treatment of cardiovascular disease. CIB1 is a calcium integrin binding protein, which specifically interact with the alphaIIb subunit of integrin alphaIIb-beta3. Binding of CIB1 to alphaIIb regulates the outside-in signaling in platelets, which is needed for thrombus stabilization and thrombus growth. […] Therefore, we propose that discovery of a small molecule that can prevent the association of CIB1 and alphaIIb-beta3 will be a potential anti-platelet agent that can block the thrombus formation without undue effect on hemostasis. Reference: [1] Naik MU, Nigam A, Manrai P, et al. CIB1 deficiency results in impaired thrombosis: the potential role of CIB1 in outside-in signaling through integrin alpha IIb beta 3. J Thromb Haemost.
PROTOCOL TABLES SEQUENCE No. (1, 2, 3, etc.); […] (e.g., Cells, Incubation, Reagent, etc.); VALUE and DESCRIPTION. 1; Reagent; 3 uL; Protein or buffer (4/3x) 2; Compound; 46 nL; Control inhibitor / compound library 3; Time; 15 min; Room temperature incubation 4; Reagent; 1 uL; Fluorescent labeled peptide (4x) 5; Time; 1000 rpm; Centrifuge 6; Time; 15 min; Room temperature incubation 7; Detection; Ex 480/ Em 540; ViewLux Fluorescence Read NOTES (numbers refer to sequence above) 1; Protein Mixture: C1B1-GST (final concentrations of 1 uM). […] 3; Room temperature incubation. 4; Fluorescent Labeled Peptide: FITC-aIIb (final concentration of 100 nM). Sequence of alphaIIb peptide: Acetyl-[…]-FITC (purity is 95.83%). 5; Centrifuge 1000 rpm (164 g) for 15 seconds. 6; Room temperature incubation. 7; ViewLux Fluorescent Polization Read: excitation = 480(20) / emission = 540(25) S and P; FITC Dichroic mirror.
On the % scale 0 is the no-effect control and ±100 the full control effect; potency means the concentration at half of the fitted maximal effect.

Row | Compound | activity change, negative = inhibition | Potency
1 | CCOC(=O)C1=C(C)NC(C)=C(C(=O)OC)C1c1cccc([N+](=O)[O-])c1 (stereo not given) | -6.75% | –
2 | C[N+](C)(C)CCOC(=O)CCC(=O)OCC[N+](C)(C)C | 0.149% | –
3 | OCCN1CCN(CCCN2c3ccccc3C=Cc3ccccc32)CC1 | 3.79% | –
4 | CN(C)CC/C=C1\c2ccccc2COc2ccccc21 | -2.18% | –
5 | Cc1nc2sccn2c(=O)c1CCN1CCC(=C(c2ccc(F)cc2)c2ccc(F)cc2)CC1 | -15.4% | –
6 | Nc1c2c(nc3ccccc13)CCCC2O (stereo not given) | -6.86% | –
7 | O=C(CCCN1CCC(O)(c2cccc(C(F)(F)F)c2)CC1)c1ccc(F)cc1 | 1.61% | –
8 | COc1ccc(CCN(C)CCCC(C#N)(c2cc(OC)c(OC)c(OC)c2)C(C)C)cc1OC (stereo not given) | 9.18% | –
9 | COCC(=O)O[C@]1(CCN(C)CCCc2nc3ccccc3[nH]2)CCc2cc(F)ccc2[C@@H]1C(C)C | -4.01% | –
10 | CN(C)CCN(Cc1cccs1)c1ccccn1 | 4.54% | –
11 | CN(C)C/C=C(/c1ccc(Br)cc1)c1cccnc1 | 11.3% | –
12 | COc1cc(C(=O)OCCCN2CCCN(CCCOC(=O)c3cc(OC)c(OC)c(OC)c3)CC2)cc(OC)c1OC | 4.4% | –
13 | CCN(CC)CCNC(=O)c1ccc(NC(C)=O)cc1 | 6.04% | –
14 | CN=C(NC#N)NCCSCc1nc[nH]c1C | 5.68% | –
15 | O=C(O)CCCCCCCC(=O)O | -0.373% | –
16 | C[N+](C)(C)CCOC(N)=O | 7.46% | –
17 | c1ccc2c(c1)CCCC2C1=NCCN1 (stereo not given) | 2.39% | –
18 | C#CCN(C)CCCOc1ccc(Cl)cc1Cl | 0.92% | –
19 | CSc1ccc(C(=O)c2[nH]c(=O)[nH]c2C)cc1 | 16.6% | –
20 | CCCCCN(CCCCC)C(=O)C(CCC(=O)O)NC(=O)c1ccc(Cl)c(Cl)c1 (stereo not given) | -10.8% | –

Row | Compound | activity change, negative = inhibition | Potency
21 | O=C(O)CN(CCOCCOCCN(CC(=O)O)CC(=O)O)CC(=O)O | 0.103% [at 1.07 µM] | –
22 | COCCc1ccc(OCC(O)CNC(C)C)cc1 (stereo not given) | -0.889% | –
23 | CCc1c(C)[nH]c2c1C(=O)C(CN1CCOCC1)CC2 (stereo not given) | 1.93% | –
24 | NC(N)=N/N=C/c1c(Cl)cccc1Cl | 3.54% | –
25 | O=c1[nH]c(=O)n([C@H]2C[C@H](O)[C@@H](CO)O2)cc1Br | 0.719% | –
26 | CC(C)NNC(=O)c1ccncc1 | -3.89% | –
27 | CC(C)(C)NCC(O)c1cc(O)cc(O)c1 (stereo not given) | 7.01% | –
28 | CCn1nc(C(=O)O)c(=O)c2cc3c(cc21)OCO3 | -2.81% | –
29 | Cc1cccc(C)c1NC(=O)C(C)N (stereo not given) | 8.05% | –
30 | Cc1scc2c1N(C(=O)CN1CCN(C)CC1)c1ccccc1NC2=O | -0.988% | –
31 | CC(C)[N+](C)(CCOC(=O)C1c2ccccc2Oc2ccccc21)C(C)C | -1.58% | –
32 | CCNC(=O)N1CCN(CCCC(c2ccc(F)cc2)c2ccc(F)cc2)CC1 | -2.48% | –
33 | c1cnc(N2CCN(Cc3ccc4c(c3)OCO4)CC2)nc1 | 5.05% | –
34 | C[n+]1cc2c3c(ccc2c2ccc4cc5c(cc4c21)OCO5)OCO3 | – | 14.1 µM (active)
35 | CN(C)C(=O)Oc1ccc[n+](C)c1 | 4.36% | –
36 | FC(F)(F)c1ccccc1-n1ccnc1 | 4.85% | –
37 | CCN(CC)CCOCCOC(=O)C1(c2ccccc2)CCCC1 | 2.92% | –
38 | Cc1nc2c([nH]1)c(=O)n(C)c(=O)n2Cc1ccco1 | 5.97% | –
39 | CCO/C([O-])=N/c1c[n+](N2CCOCC2)no1 | 3.42% | –
40 | CCCCNc1c(C(=O)OCC)c(C)nc2c1cnn2CC | -5.19% | –
